Key:
Test in all cases: DAPPL (digital affinity profiling via proximity ligation, sequencing); 10 mM Tris-HCl pH 7.5, 50 mM NaCl, 1 mM DTT, 4% glycerol, room temperature, 30 min; GST-TFs on glutathione beads, 16-mer random dsDNA library, 0.1% formaldehyde crosslink after washing; high values mean tight binding
Details in all cases: protein: recombinant; tags: N-terminal GST; dsDNA, one strand shown
[1] = biological target: T1, FLI1 (Homo sapiens, UniProt Q01543 1-452)
T1 sequence: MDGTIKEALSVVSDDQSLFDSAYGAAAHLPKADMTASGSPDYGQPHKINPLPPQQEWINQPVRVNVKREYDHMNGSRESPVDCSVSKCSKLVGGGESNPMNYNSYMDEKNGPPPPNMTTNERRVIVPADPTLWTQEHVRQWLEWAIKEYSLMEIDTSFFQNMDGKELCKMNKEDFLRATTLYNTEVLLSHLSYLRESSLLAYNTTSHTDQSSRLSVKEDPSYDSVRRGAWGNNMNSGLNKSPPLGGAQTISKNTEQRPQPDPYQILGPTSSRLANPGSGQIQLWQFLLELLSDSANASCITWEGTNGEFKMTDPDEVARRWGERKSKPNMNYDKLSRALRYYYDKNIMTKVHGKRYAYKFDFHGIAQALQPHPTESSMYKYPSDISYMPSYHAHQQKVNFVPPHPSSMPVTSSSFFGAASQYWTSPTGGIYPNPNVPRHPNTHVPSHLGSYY
Outline: (§1)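 Yeast served to express human transcription factors as GST fusions, which were then captured on glutathione beads and labelled with DNA barcodes. Pooled with a tag-only sample, they were incubated with 200 nmole of a 16-mer random double-stranded DNA library for 30 min at room temperature in Tris/NaCl/DTT/glycerol buffer, washed, crosslinked with 0.1% formaldehyde, ligated by proximity, amplified by PCR and sequenced. Dividing each hexamer's read frequency for a factor by its frequency for the tag-only sample gives the binding signal.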

[2] = biological target: ELF1 (Homo sapiens, UniProt P32519 1-619)
Outline: as §1

[3] = biological target: T2, EHF (Homo sapiens, UniProt Q9NZC4 1-300)
T2 sequence: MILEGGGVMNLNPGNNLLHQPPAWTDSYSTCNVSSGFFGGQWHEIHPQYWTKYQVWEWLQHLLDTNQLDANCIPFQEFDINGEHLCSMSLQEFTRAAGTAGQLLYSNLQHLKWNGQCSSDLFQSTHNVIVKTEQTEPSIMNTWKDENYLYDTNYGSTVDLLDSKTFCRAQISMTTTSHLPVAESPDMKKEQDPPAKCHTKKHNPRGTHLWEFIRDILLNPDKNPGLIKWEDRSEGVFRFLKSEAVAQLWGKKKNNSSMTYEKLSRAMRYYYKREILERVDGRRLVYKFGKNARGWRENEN
Outline: as §1

[4] = biological target: SPI1 (Homo sapiens, UniProt P17947 1-270)
Outline: as §1

[5] = biological target: SPIB (Homo sapiens, UniProt Q01892 1-262)
Outline: as §1

[6] = biological target: T3, ELK4 (Homo sapiens, UniProt P28324-2 1-405)
T3 sequence: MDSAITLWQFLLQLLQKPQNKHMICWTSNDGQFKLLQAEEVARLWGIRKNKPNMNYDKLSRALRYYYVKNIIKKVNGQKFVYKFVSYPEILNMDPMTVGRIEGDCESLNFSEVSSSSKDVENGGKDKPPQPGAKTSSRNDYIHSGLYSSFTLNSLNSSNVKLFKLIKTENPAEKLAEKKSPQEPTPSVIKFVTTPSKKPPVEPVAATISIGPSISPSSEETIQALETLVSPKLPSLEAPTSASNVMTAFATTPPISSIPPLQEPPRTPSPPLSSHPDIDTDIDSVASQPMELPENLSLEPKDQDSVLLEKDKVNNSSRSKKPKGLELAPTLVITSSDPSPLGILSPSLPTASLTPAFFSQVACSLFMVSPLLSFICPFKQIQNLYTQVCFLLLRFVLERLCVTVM
Outline: as §1

[7] = biological target: T4, ELK1 (Homo sapiens, UniProt P19419 1-428)
T4 sequence: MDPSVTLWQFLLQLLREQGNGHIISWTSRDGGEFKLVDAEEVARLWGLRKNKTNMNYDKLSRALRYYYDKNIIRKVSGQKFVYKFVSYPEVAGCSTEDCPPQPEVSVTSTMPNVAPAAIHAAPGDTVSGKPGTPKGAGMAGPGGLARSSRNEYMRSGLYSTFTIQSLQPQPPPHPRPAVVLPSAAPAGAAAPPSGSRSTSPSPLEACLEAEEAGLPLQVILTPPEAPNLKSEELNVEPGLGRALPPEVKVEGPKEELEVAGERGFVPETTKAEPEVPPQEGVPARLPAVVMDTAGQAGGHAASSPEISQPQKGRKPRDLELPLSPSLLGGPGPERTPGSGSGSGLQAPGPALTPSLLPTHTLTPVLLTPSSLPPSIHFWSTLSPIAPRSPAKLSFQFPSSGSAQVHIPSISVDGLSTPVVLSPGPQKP
Outline: as §1

[8] = biological target: T5, GABPA (Homo sapiens, UniProt Q06546 1-454)
T5 sequence: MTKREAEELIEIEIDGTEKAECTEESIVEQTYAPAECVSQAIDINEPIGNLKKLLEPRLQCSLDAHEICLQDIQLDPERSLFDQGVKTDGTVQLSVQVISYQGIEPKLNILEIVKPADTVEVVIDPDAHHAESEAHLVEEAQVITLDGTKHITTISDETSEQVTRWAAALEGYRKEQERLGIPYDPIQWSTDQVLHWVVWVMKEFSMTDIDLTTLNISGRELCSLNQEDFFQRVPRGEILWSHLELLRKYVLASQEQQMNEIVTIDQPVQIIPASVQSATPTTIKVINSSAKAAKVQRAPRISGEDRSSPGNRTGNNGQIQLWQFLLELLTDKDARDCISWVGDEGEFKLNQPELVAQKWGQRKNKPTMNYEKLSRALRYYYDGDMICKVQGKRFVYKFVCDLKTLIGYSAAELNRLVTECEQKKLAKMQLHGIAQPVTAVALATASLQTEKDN
Outline: as §1

[9] = biological target: T6, SPIC (Homo sapiens, UniProt Q8N5J4 1-248)
T6 sequence: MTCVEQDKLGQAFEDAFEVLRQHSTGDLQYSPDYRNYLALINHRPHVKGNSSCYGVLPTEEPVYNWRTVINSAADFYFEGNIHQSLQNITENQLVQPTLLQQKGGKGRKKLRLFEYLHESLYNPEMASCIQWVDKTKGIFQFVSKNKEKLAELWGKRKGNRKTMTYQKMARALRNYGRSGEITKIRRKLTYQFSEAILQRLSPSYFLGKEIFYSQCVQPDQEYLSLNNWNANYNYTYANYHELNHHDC
Outline: as §1

[10] = biological target: ELF4 (Homo sapiens, UniProt Q99607 1-663)
Outline: as §1

[11] = biological target: T7, ETV2 (Homo sapiens, UniProt O00321 1-342)
T7 sequence: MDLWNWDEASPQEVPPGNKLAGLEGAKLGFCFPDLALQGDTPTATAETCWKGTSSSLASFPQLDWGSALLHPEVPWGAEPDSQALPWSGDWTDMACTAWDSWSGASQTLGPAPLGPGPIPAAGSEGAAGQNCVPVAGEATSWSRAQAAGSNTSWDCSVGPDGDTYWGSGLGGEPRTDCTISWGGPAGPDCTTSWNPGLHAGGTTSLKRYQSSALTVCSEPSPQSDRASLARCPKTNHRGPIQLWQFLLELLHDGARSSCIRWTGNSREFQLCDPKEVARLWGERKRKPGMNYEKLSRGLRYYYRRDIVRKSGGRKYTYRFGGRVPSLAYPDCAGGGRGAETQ
Outline: as §1

[12] = biological target: T8, ELF3 (Homo sapiens, UniProt P78545 1-371)
T8 sequence: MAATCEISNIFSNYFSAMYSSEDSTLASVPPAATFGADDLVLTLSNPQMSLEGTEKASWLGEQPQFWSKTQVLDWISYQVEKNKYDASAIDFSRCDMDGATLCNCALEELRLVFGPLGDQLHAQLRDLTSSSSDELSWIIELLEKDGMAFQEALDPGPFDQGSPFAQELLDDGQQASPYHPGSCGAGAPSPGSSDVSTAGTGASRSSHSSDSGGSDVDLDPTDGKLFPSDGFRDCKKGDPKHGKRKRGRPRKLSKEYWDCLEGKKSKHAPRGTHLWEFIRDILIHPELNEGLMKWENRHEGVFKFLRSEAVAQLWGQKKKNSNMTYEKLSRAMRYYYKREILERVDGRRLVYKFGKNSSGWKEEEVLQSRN
Outline: as §1

[13] = biological target: ETV1 (Homo sapiens, UniProt P50549 1-477)
Outline: as §1

[14] = biological target: T9, ERF (Homo sapiens, UniProt P50548 1-548)
T9 sequence: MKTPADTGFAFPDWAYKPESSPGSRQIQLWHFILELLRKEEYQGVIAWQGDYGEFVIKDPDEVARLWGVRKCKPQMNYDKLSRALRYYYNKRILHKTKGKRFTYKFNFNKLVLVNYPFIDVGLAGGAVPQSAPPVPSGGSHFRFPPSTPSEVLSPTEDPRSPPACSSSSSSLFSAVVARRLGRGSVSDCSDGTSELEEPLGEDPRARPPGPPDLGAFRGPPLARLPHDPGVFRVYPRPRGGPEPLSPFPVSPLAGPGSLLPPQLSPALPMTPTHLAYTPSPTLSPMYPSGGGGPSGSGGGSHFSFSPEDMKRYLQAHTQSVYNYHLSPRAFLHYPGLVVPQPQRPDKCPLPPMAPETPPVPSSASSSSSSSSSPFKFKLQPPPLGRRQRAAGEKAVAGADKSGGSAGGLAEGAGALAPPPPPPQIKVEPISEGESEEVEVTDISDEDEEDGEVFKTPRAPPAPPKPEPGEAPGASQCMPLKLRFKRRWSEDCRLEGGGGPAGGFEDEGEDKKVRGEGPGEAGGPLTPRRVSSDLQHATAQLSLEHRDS
Outline: as §1

[15] = biological target: T10, ETV7 (Homo sapiens, UniProt Q9Y603 1-341)
T10 sequence: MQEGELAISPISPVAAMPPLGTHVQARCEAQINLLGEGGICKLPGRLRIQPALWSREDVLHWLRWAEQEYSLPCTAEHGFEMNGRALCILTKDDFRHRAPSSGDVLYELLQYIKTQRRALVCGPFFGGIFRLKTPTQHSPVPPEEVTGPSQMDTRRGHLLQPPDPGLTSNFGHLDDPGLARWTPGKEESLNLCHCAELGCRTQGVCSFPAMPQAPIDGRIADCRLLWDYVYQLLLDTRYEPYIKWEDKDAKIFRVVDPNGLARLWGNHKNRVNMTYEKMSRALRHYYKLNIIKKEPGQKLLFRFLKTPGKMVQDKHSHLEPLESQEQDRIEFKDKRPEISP
Outline: as §1

[16] = biological target: T11, ETV3 (Homo sapiens, UniProt P41162-2 1-143)
T11 sequence: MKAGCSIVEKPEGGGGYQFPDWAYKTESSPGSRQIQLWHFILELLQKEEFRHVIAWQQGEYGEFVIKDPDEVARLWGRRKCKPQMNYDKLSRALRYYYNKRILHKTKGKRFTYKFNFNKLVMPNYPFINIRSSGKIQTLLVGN
Outline: as §1

ELF1, sequence (P32519 whole entry): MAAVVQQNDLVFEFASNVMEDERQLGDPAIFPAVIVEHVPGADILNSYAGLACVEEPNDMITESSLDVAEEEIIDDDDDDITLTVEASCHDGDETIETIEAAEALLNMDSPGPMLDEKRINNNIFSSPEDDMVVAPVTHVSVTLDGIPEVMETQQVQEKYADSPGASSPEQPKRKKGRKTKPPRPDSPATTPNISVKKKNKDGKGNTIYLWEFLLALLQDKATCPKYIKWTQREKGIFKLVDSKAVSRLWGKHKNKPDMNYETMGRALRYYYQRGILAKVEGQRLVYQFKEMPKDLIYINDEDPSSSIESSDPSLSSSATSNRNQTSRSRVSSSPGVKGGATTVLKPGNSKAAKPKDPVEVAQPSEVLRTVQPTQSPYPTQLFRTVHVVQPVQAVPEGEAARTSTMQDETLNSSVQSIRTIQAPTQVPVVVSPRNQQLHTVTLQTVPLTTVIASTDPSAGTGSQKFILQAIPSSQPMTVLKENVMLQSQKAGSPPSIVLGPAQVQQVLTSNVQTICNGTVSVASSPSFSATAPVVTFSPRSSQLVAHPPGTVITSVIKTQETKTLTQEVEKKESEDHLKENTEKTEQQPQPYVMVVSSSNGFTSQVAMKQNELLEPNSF
ETV1, sequence (P50549 whole entry): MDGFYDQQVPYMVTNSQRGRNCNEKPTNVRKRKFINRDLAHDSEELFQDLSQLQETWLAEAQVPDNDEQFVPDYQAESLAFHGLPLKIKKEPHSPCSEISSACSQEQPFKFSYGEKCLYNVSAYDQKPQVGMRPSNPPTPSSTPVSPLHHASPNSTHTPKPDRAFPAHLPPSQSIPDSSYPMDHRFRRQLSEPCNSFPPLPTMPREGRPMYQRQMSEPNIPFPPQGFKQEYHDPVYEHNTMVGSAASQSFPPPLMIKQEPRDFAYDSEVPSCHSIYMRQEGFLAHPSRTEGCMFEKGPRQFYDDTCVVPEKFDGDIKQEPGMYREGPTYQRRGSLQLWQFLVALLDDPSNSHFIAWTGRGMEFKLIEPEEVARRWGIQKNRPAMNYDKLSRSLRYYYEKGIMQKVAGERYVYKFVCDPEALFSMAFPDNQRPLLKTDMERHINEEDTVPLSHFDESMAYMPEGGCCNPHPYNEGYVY
ELF4, sequence (Q99607 whole entry): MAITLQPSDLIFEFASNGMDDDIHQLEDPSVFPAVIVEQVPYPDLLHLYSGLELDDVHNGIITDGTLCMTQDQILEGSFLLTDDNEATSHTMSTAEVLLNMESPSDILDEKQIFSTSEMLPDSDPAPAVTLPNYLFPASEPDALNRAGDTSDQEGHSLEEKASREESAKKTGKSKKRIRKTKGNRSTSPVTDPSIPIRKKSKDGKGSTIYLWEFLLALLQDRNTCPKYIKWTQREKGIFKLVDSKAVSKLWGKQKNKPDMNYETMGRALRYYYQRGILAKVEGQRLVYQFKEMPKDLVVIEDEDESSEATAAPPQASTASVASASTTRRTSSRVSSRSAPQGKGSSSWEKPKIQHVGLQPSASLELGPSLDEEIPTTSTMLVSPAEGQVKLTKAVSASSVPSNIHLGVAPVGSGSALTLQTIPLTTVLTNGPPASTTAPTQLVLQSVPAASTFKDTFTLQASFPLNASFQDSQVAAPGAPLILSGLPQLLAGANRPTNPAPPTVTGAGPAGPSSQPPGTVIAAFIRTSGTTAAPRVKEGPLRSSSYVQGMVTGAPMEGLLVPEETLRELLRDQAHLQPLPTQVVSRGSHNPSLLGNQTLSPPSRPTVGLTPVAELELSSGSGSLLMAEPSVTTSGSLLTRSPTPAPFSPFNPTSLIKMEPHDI
SPIB, sequence (Q01892 whole entry): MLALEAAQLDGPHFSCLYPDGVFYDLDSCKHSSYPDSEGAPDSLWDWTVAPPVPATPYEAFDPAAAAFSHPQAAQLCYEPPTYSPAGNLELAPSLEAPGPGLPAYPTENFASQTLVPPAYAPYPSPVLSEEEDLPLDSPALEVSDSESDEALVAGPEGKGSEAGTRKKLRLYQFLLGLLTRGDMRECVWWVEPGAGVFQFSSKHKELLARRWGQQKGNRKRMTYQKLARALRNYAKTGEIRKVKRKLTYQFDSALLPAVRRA

Row | Sequence | binding signal [1] | binding signal [2] | binding signal [3] | binding signal [4] | binding signal [5] | binding signal [6] | binding signal [7] | binding signal [8] | binding signal [9] | binding signal [10] | binding signal [11] | binding signal [12] | binding signal [13] | binding signal [14] | binding signal [15] | binding signal [16]
1 | TCGCGT | 1.01 fold enrichment (6-mer frequency, TF over GST control) | 1 fold enrichment (6-mer frequency, TF over GST control) | 1.02 fold enrichment (6-mer frequency, TF over GST control) | 1 fold enrichment (6-mer frequency, TF over GST control) | 1.01 fold enrichment (6-mer frequency, TF over GST control) | 1.06 fold enrichment (6-mer frequency, TF over GST control) |  |  |  |  |  |  |  |  |  | 
2 | ACTTGA | 1.1 fold enrichment (6-mer frequency, TF over GST control) | 1.02 fold enrichment (6-mer frequency, TF over GST control) |  |  |  | 1.14 fold enrichment (6-mer frequency, TF over GST control) | 1.1 fold enrichment (6-mer frequency, TF over GST control) | 1 fold enrichment (6-mer frequency, TF over GST control) | 1 fold enrichment (6-mer frequency, TF over GST control) | 1.07 fold enrichment (6-mer frequency, TF over GST control) | 1.13 fold enrichment (6-mer frequency, TF over GST control) | 1.04 fold enrichment (6-mer frequency, TF over GST control) | 1.07 fold enrichment (6-mer frequency, TF over GST control) | 1.01 fold enrichment (6-mer frequency, TF over GST control) | 1.08 fold enrichment (6-mer frequency, TF over GST control) | 1.07 fold enrichment (6-mer frequency, TF over GST control)

Source: paper PMC7862700, “An all-to-all approach to the identification of sequence-specific readers for epigenetic DNA modifications on cytosine”
